Data taken from PubChem BioAssay AID504660 (National Center for Advancing Translational Sciences (NCATS), 2011).
About 3,700 (1%) of roughly 360,000 compounds were called active. For the sample, actives were picked, then their nearest neighbours and some compounds at random. Values without a mark were called inactive. Cut-off read from the data, not from the text of the source: active = activation above about 30%; inactive = the rest.

Molecular target: D(1A) dopamine receptor (Homo sapiens) (UniProt P21728)
Sequence (P21728 whole entry, looked up): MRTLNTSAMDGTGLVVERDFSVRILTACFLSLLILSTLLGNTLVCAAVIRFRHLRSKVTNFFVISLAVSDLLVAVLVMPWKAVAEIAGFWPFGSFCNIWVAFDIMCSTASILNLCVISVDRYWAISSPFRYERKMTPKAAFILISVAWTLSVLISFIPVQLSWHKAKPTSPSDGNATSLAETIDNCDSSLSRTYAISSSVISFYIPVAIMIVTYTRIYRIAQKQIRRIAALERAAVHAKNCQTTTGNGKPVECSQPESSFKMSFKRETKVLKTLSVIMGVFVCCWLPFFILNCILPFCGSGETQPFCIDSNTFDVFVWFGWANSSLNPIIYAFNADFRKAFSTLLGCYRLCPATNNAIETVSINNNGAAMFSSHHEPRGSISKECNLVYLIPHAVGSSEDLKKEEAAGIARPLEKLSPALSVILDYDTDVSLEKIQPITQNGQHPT
Assay: Allosteric Agonists of the Human D1 Dopamine Receptor: qHTS; note: 0% is about no effect
Conditions: HEK293 T-REx D1 cells, calcium flux, agonist mode; at 2 µM; hits give high values
How it was run: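 Agonism was scored from calcium flux recorded over 180 s (1 read/s) after pintool compound addition, following a 10-cycle baseline. Cells were inducible force-coupled HEK293 TREx D1, plated overnight at 30 C and loaded with no-wash calcium dye.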

| SMILES | activation |
| --- | --- |
| COc1cc(CNCc2ccc(OC)c3ccccc23)cc(OC)c1OC | 36.9% (active) |
| COc1ccccc1CN1CCC(CNC(=O)c2cnn(-c3cccc(Cl)c3)c2C2CCN(C(=O)OC(C)(C)C)CC2)CC1 | 9.95% |
| O=C(Nc1nccs1)C1CCCN1S(=O)(=O)c1cccc2cccnc12 (stereo not given) | 0.517% |
| CN(C)c1ccc(/C=C2\NC(=S)N(Cc3ccccc3)C2=O)cc1 | 203% (active) |
| Cc1c(Nc2cc(N3CCCC(C)C3)c3nonc3c2[N+](=O)[O-])c(=O)n(-c2ccccc2)n1C (stereo not given) | -0.0536% |
| CC(=O)Nc1cc(C(=O)NCc2ccc(F)cc2)ccc1Sc1ccc(F)cc1 | -2.57% |
| CC(C)OCCCn1c(SCC(=O)c2ccccc2)nc2c(sc3ccccc32)c1=O | -1.31% |
| CCc1ccc(/C=N/NC(=O)c2nnn(-c3nonc3N)c2CN2CCc3ccccc32)cc1 | -0.149% |
| C/C(N)=C(/C#N)C(=O)COC(=O)C1=NN(c2ccccc2)C(=O)CC1 | 2.53% |
| COc1ccccc1Cc1nc2ccccc2nc1SCC(=O)N1CCCc2ccccc21 | 0.349% |
| COc1ccc(C(=O)Nc2cccc(C(=O)OCc3cc(=O)n4c5c(sc4n3)CCCC5)c2)cc1 | 0.659% |
| CCCC(=O)Nc1ccc2oc(-c3ccc(O)c(Br)c3)nc2c1 | 3.7% |
| CCc1ccccc1NC(=O)c1ccc(F)c(S(=O)(=O)NC2CCCCCC2)c1 | -1.43% |
| COc1ccc(Cl)cc1NC(=O)c1sc2nc3c(cc2c1N)CN(C)CC3 | 5% |
| CCOc1ccccc1CNC(=O)c1cnc2c(-c3ccc(OCC)c(OCC)c3)c(C)nn2c1C | 1.83% |
| Cc1ccc(CNC(=O)CCNS(=O)(=O)c2ccc3c(c2)oc(=O)n3C)cc1 | 1.82% |
| CCNC(=O)CC1C(=O)N(c2ccc(F)cc2)C(=O)N1Cc1ccc(C)cc1 (stereo not given) | -1.09% |
| S=C(Nc1ccc(Br)cc1)NC1CCN(Cc2ccccc2)CC1 | 39.5% (active) |
| COc1cc(OC)cc(C(=O)N[C@H](C(=O)OCC(=O)NC(C)c2ccccc2)C(C)C)c1 (stereo not given in full) | 119% (active) |
| CCOc1ccc(-n2c(C)nc3c(cnn3-c3ccc(C)cc3)c2=O)cc1 | 0.209% |
| C=CCC(NC(=O)Cc1ccccc1)C(=O)NCCC (stereo not given) | -1.62% |
| CCOc1ccc(CNC(=O)Cn2cc3c(n2)-c2c(oc(C(=O)N4CCCC4)c2C)CC3)cc1 | 0.642% |
| COc1ccccc1C(=O)OCc1cc(=O)n2nc(-c3cccs3)sc2n1 | 0.554% |
| CC(C)c1ccc(OCC(O)CN2CCN(c3ccccn3)CC2)cc1 (stereo not given) | 2.28% |
| COc1ccc2cc(-c3nc(Cl)c4c5c(sc4n3)CC(C)CC5)c(=O)oc2c1 (stereo not given) | 8.22% |
| C/C(=N\NC(=O)CNC(=O)C(c1ccccc1)c1ccccc1)c1ccc(C)cc1 | 0.588% |
| CCOc1ccc(CCNC(=O)c2c(C)oc3ncn(C)c(=O)c23)cc1 | 0.93% |
| COc1ccc(CN2CCC(n3nccc3NC(=O)CCCc3ccccc3)CC2)cc1C | 37.7% (active) |

| SMILES | activation |
| --- | --- |
| CC1=C(c2ccc(C)cc2)S(=O)(=O)NC1=NCCCN1CCN(c2cc(C)ccc2C)CC1 | 6.19% |
| Cc1c(Cl)cccc1-c1ccc(CNCCCSc2nnnn2C)o1 | 68.7% (active) |
| CC(=O)N1CCN(C(=O)c2cc(-c3ccc(Cl)s3)nc3ccccc23)CC1 | -0.053% |
| Cc1sc(C2C(C#N)=C(N)N(c3cccc(Cl)c3)C3=C2C(=O)CCC3)cc1CN1CCOCC1 (stereo not given) | -0.583% |
| Cc1cc(NC(=O)c2ccc(-c3ccc(Cl)cc3)o2)cc(-c2nc3ncccc3o2)c1O | -0.471% |
| Cc1cc2c(s1)c1cnn(Cc3cc(F)c(Cl)cc3Cl)c(=O)c1n2C | -0.162% |
| CCOC(=O)c1c(NC(=S)Nc2ccccc2)sc2c1CCN(C)C2 | 32.3% (active) |
| CCc1ccc(NC(=O)CN2CCC(C(=O)c3ccc(OC)cc3)CC2)cc1 | 2.75% |
| Cc1ccc(C(=O)N2c3ncnn3C3(CCCCC3)[C@@H]3CCCC[C@@H]32)cc1 | -0.224% |
| N#CN1CCC(NC(=O)c2ccc(F)cc2)CC1 | 3.29% |
| O=C(CNC(=O)c1ccc(Cl)cc1Cl)OC(C(=O)Nc1cc(C(F)(F)F)ccc1Cl)c1ccccc1 (stereo not given) | 6.6% |
| CCOC(=O)c1c(C)[nH]c(CCC(=O)Nc2ccc(OC)c(OC)c2)c1C | -0.109% |
| O=C(Nc1ccc(O)c(-c2nc3ccccc3o2)c1)c1ccc(-c2cccc(Cl)c2)o1 | 0.486% |
| COc1ccc(C(=O)Nc2onc3c2CCCC3)cc1 | -1.07% |
| CCN(Cc1ccccc1)Cc1c(O)ccc2c(=O)c(-c3ccc(Cl)cc3Cl)coc12 | -1.31% |
| O=S(=O)(Nc1cccc2cccnc12)c1cccc2cccnc12 | 23.3% |
| O=S(=O)(NCCc1nnc2ccc(SCc3ccc(Cl)cc3Cl)nn12)c1ccccc1 | 1.47% |
| COc1cccc(CNC(=O)CCc2nc(-c3ccc(C)cc3)no2)c1 | 3.85% |
| COc1ccccc1NC(=O)c1sc2nc(C)c(C(=O)Nc3ccc(Cl)cc3)c(-c3ccc(Br)cc3)c2c1N | 48.4% (active) |
| Cc1noc(C)c1-c1ccc2ncnc(NC(C)c3ccco3)c2c1 (stereo not given) | -0.27% |
| CC(C)CCN(C(=O)Nc1ccc(Cl)c(Cl)c1)C(C)c1cccs1 (stereo not given) | 23.8% |
| COCc1cc(C)nc(SCC(=O)Nc2cccc(C)c2)c1C#N | 1.7% |
| Cc1noc(C)c1-c1ccc2ncnc(NCc3ccc(F)c(F)c3)c2c1 | 131% (active) |
| Cc1ccc(-c2noc(CSc3nnnn3-c3ccccc3)n2)cc1 | 45.5% (active) |
| O=C(Cc1ccc(Cl)cc1)NC(=S)Nc1ccccc1O | 35.4% (active) |
| CCCC12CN3CC(C)(CN(C1)C3c1ccccc1Cl)C2=O (stereo not given) | -0.996% |
| Cc1nnc(NC(=O)CSc2nc3c([nH]c4ccccc43)c(=O)n2-c2cccc(Cl)c2)s1 | -0.131% |
